# Laboratory results as given in PubChem BioAssay (NCI).
# About 79,000 compounds went through this panel and 15% of them were active in at least one assay; those are over-represented in the sample as a whole. A number with no mark means an inactive call. Calls of active or inactive are those of the source. Cut-off read from the data, not from the text of the source: active = growth inhibition above about 70%; inactive = the rest.
# How the values were obtained:
# [1] = NCI Yeast Anticancer Drug Screen. Data for the sgs1 mgt1 strain (AID 161);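 note: 0% = growth of cultures given vehicle only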; conditions: S. cerevisiae sgs1 mgt1 strain, active compounds read high
# How it was run: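 Test agents were incubated with a DNA-repair-mutant yeast strain. Growth was then read and compared against vehicle-treated controls.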
# [2] = NCI Yeast Anticancer Drug Screen. Data for the CLN2oe strain (AID 163);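 note: 0% = growth of vehicle-only control cultures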; conditions: S. cerevisiae CLN2oe strain, active compounds read high
# How it was run: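 Here, growth inhibition in a cell-cycle-altered yeast strain after compound exposure was quantified against vehicle control growth.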
# [3] = NCI Yeast Anticancer Drug Screen. Data for the cln2 rad14 strain (AID 165);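 note: 0% = growth equal to vehicle treated cultures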; conditions: S. cerevisiae cln2 rad14 strain, active compounds read high
# How it was run: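 Growth of compound-exposed yeast (cln2 rad14 genotype) measured and expressed as inhibition relative to vehicle.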
# [4] = NCI Yeast Anticancer Drug Screen. Data for the bub3 strain (AID 167); conditions: S. cerevisiae bub3 mutant strain, active compounds read high
# How it was run: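 Inhibition values come from growth of compound-treated mutant yeast normalised to vehicle-treated controls.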
# [5] = NCI Yeast Anticancer Drug Screen. Data for the wt2 strain (AID 169);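 note: 0% = growth of vehicle-treated yeast cultures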; conditions: S. cerevisiae wt2 strain growth inhibition, active compounds read high
# How it was run: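 Genetically defined yeast strains from a DNA-repair/cell-cycle panel were used. Compound-exposed yeast growth was measured, and the inhibition was calculated relative to vehicle treatment.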
# [6] = NCI Yeast Anticancer Drug Screen. Data for the mlh1 strain (AID 171);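 note: 0% = growth of vehicle-treated control cultures of the same strain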; conditions: S. cerevisiae mlh1 strain growth inhibition, active compounds read high
# How it was run: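 Here the genetically defined yeast mutant is grown with each compound, and the extent to which its growth falls below that of vehicle-exposed cells is reported.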
# [7] = NCI Yeast Anticancer Drug Screen. Data for the sgs1 strain (AID 173);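 note: 0% = growth of vehicle-only control cultures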; conditions: S. cerevisiae sgs1 mutant, active compounds read high
# How it was run: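 Relative growth inhibition, referenced to vehicle, was determined in a yeast strain with a defined alteration affecting DNA damage repair or cell cycle control after compound exposure.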
# [8] = NCI Yeast Anticancer Drug Screen. Data for the mlh1 rad18 strain (AID 175); conditions: S. cerevisiae mlh1 rad18 strain growth inhibition, active compounds read high
# How it was run: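 In this whole-cell yeast screen, a strain with altered DNA damage repair is challenged with compound, and its growth is measured against matched vehicle-treated controls.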
# [9] = NCI Yeast Anticancer Drug Screen. Data for the rad18 strain (AID 177); conditions: S. cerevisiae rad18 mutant growth inhibition, active compounds read high
# How it was run: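 Screen uses a yeast strain with a defined lesion in DNA damage repair; compound effect is read as loss of growth compared to untreated vehicle cultures.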
# [10] = at 5.0 µM (retest, dose inferred, filed as 0.5)
# [11] = at 50.0 µM (retest, dose inferred, filed as 5.0)
structure (smiles),measurement,setting,value
COc1cc2c(cc1OC)[C@@H](Nc1ccc(C#N)cc1)C1COC(=O)[C@@H]1C2c1cc(OC)c(O)c(OC)c1 (some centres not stated),growth inhibition,[1]; [10],17%
same,growth inhibition,[1]; [11],96% (active)
same,growth inhibition,[1]; at 50.0 µM,88% (active)
same,growth inhibition,[2]; at 1.2 µM,-5%
same,growth inhibition,[2]; at 3.7 µM,19%
same,growth inhibition,[2]; at 11.0 µM,11%
same,growth inhibition,[2]; at 33.0 µM,38%
same,growth inhibition,[2]; at 100.0 µM,84% (active)
same,growth inhibition,[3]; [10],7%
same,growth inhibition,[3]; [11],91% (active)
same,growth inhibition,[3]; at 50.0 µM,82% (active)
same,growth inhibition,[4]; at 1.2 µM,-32%
same,growth inhibition,[4]; at 3.7 µM,-13%
same,growth inhibition,[4]; [10],-54%
same,growth inhibition,[4]; at 11.0 µM,-22%
same,growth inhibition,[4]; at 33.0 µM,15%
same,growth inhibition,[4]; [11],95% (active)
same,growth inhibition,[4]; at 50.0 µM,89.2% (active)
same,growth inhibition,[4]; at 100.0 µM,78% (active)
same,growth inhibition,[5]; at 1.2 µM,6%
same,growth inhibition,[5]; at 3.7 µM,17%
same,growth inhibition,[5]; at 11.0 µM,46%
same,growth inhibition,[5]; at 33.0 µM,90% (active)
same,growth inhibition,[5]; at 100.0 µM,93% (active)
same,growth inhibition,[6]; at 1.2 µM,-3%
same,growth inhibition,[6]; at 3.7 µM,9%
same,growth inhibition,[6]; at 11.0 µM,16%
same,growth inhibition,[6]; at 33.0 µM,33%
same,growth inhibition,[6]; at 100.0 µM,81% (active)
same,growth inhibition,[7]; at 1.2 µM,-20%
same,growth inhibition,[7]; at 3.7 µM,-14%
same,growth inhibition,[7]; at 11.0 µM,-2%
same,growth inhibition,[7]; at 33.0 µM,39%
same,growth inhibition,[7]; at 100.0 µM,85% (active)
same,growth inhibition,[8]; [10],9%
same,growth inhibition,[8]; [11],94% (active)
same,growth inhibition,[8]; at 50.0 µM,86.7% (active)
same,growth inhibition,[9]; at 1.2 µM,-30%
same,growth inhibition,[9]; at 3.7 µM,-8%
same,growth inhibition,[9]; at 11.0 µM,-5%
same,growth inhibition,[9]; at 33.0 µM,13%
same,growth inhibition,[9]; at 100.0 µM,84% (active)
